This passage reports Potency results from PubChem BioAssay (NCATS).

Test [1] deals with Aldehyde dehydrogenase, mitochondrial (Homo sapiens) (UniProt P05091). Description: qHTS for Inhibitors of the Aldehyde Dehydrogenase Family (ALDH2) Primary screen (AID 2061308). Further: nearly all actives have a fitted effect of over 55% in size. In general terms: qHTS replaces the single test concentration by a dilution series.
The target of test [2] is Retinaldehyde dehydrogenase 3 (Homo sapiens) (UniProt P47895). The experiment in a line: qHTS for Inhibitors of the Aldehyde Dehydrogenase Family (ALDH1A3) Primary screen (AID 2061315).
Test [3] can be described thus: BET inhibitor-based combinations targeting novel dependencies in MECOM-rearranged (r) AML: OCI-AML3 cell line (AID 2202232). Further: nearly all actives have a fitted effect of over 35% in size. Further: potency means the concentration at half of the fitted maximal effect. The following applies: Potency: OCI-AML3 viability. The method, boiled down:
(§1)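 Viability of cells (500 per well) is scored by luminescent CellTiter-Glo at 48 hr post-dosing. Eleven-point titrations are normalized to DMSO and empty controls and reduced to AUC values.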

Test [4] can be described thus: BET inhibitor-based combinations targeting novel dependencies in MECOM-rearranged (r) AML: MV-4-11 cell line (AID 2202233). Further: nearly all actives have a fitted effect of over 45% in size. Further: potency means the concentration at half of the fitted maximal effect. The method, boiled down:
(§2)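 Using pin-tool transfer, drugs were added in 11 doses to cells (500/well), incubated 48 hr, and assessed with CellTiter-Glo. Z-AUC is a mean-centring transformation applied separately to each screened line.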

The nature of test [5]: BET inhibitor-based combinations targeting novel dependencies in MECOM-rearranged (r) AML: HNT-34 cell line (AID 2202234). Further: nearly all actives have a fitted effect of over 35% in size. Further: potency means the concentration at half of the fitted maximal effect. The method, boiled down:
as §2

The nature of test [6]: BET inhibitor-based combinations targeting novel dependencies in MECOM-rearranged (r) AML: UCSD-AML1 cell line (AID 2202235). Further: nearly all actives have a fitted effect of over 40% in size. Further: potency means the concentration at half of the fitted maximal effect. The method, boiled down: as §2
Test [7] in a line: BET inhibitor-based combinations targeting novel dependencies in MECOM-rearranged (r) AML: AML-191 cell line (AID 2202236; further: nearly all actives have a fitted effect of over 35% in size). The method, boiled down:
as §1

The nature of test [8]: BET inhibitor-based combinations targeting novel dependencies in MECOM-rearranged (r) AML: AML-194 cell line (AID 2202237; further: nearly all actives have a fitted effect of over 40% in size). The method, boiled down:
as §1

A short description of test [9]: BET inhibitor-based combinations targeting novel dependencies in MECOM-rearranged (r) AML: SET-2 cell line (AID 2202231). Further: potency means the concentration at half of the fitted maximal effect; nearly all actives have a fitted effect of over 35% in size. Particulars: SET-2 AML cells viability, CellTiter-Glo luminescence, 48 h; viability: hits give low values, concentration not given here. The method, boiled down:
as §1
(In general: Cellular ATP, detected with luciferase, serves as a proxy for viable cell number.)

Results filed as inconclusive are left out. Active and inactive are the calls of the source. The call rests on the fitted dose curve; in most records, active means well fitted curve in the direction sought with a large enough effect; inconclusive means small, poorly fitted or top-dose-only effect, or another doubt; inactive means no such curve, though single readings can be large; an effect the other way counts as inactive or inconclusive.

Regarding `CC(C)c1c(-c2ccccc2)nc2c(C#N)c[nH]n2c1=O`, the Potency entry in test [1], in [2], in test [3], in [4], in test [5] and in [6] was “inactive” each time. For the same compound, in [7], the Potency entry is “inactive”.
Turning to `O=C1NC(=O)/C(=C/c2cccc(C(F)(F)F)c2)S1`, the Potency entry in test [1], in test [2], in test [3], in test [7] and in [8] was “inactive” each time.
Take `C[C@@H]1CCN(C(=O)CC#N)C[C@@H]1N(C)c1ncnc2[nH]ccc12`: the Potency result in test [1] and in [2] was “inactive” throughout. The Potency in [9] was 1.48 µM (active); in test [6], 59 nM (active).
With `COc1ncc(Nc2ncc([C@H](C)N3CCN(S(C)(=O)=O)CC3)cc2-c2nc(C)nc(N)n2)cc1F`, the Potency result in [1] and in [2] was “inactive” throughout. For the same compound, the values for the Potency in test [3], in test [4] and in test [6] were 46.8 nM (active), 41.7 nM (active) and 296 nM (active), respectively.
For the compound `O=C(O)c1ccc(CN2CCC(CN[C@@H]3C[C@H]3c3ccccc3)CC2)cc1`, the Potency result in test [1], in [2], in test [5], in test [7] and in test [8] was “inactive” in each case. Also, the figures for the Potency in [9] and in test [6] were 0.186 µM (active) and 209 nM (active), respectively.
In the case of `O=C(O)C1(Cc2cccc(Nc3nccs3)n2)CCC(Oc2cccc(Cl)c2F)CC1` (configuration not stated), the Potency result in [1] and in test [2] was “inactive” each time. Further, the Potency was 1.66 µM (active) in test [9], 662 nM (active) in [3] and 0.468 µM (active) in [5].
As to `CN1CCN(c2cccc(Nc3nc4c(-c5ccc(S(C)(=O)=O)cc5)cccn4n3)c2)CC1`, the Potency result in [1] and in test [2] was “inactive” each time. Further, the Potency in [9] is 4.17 µM (active); in [4], 662 nM (active); in test [5], 2.35 µM (active); in test [6] it was 1660 nM (active).
Take `C[C@@H]1COC(Nc2ccc3ncnc(Nc4ccc(OCc5nccs5)c(Cl)c4)c3c2)=N1`: the Potency entry in [1] and in test [2] was “inactive” each time. In addition, the Potency in test [4] was 18600 nM (active); in test [5], 20.9 µM (active); in test [6] it was 26300 nM (active).
Take `CCN1CCN(Cc2ccc(NC(=O)Nc3ccc(Oc4cc(NC)ncn4)cc3)cc2C(F)(F)F)CC1`: the Potency result in test [1] and in [2] was “inactive” throughout. The Potency in test [4] was 2.3 nM (active).
